Pf apPOL inh = Pf-apPOL DNA polymerase inhibition | Recombinant Pf-apPOL, molecular beacon fluorescence, 1.5 h | inhibition, % at 10 µM | 210,000 compounds, 0.25% hits
mHTT CaM bind = inhibitors of human mutant huntingtin-calmodulin interaction; AlphaScreen His-mHTT/GST-CaM binding, luminescence; inhibition, % at 15 µM; 190,000 compounds, 3.6% hits; AID 1671202
Hits are given with their value; . = inactive; / = not tested or not shown. Hits are enriched below; roughly 3.6% of the tested compounds scored in any of these assays. Cut-off read from the data, not from the text of the source: active = inhibition above about 50%; inactive = the rest.

SMILES	Pf apPOL inh	mHTT CaM bind
Cn1c(C(=O)NCCCN2CCCCC2)cc2c1CCN(Cc1cccc(F)c1)C2	.	83
CC(=O)Nc1ncnc2n[nH]nc12	/	.
Brc1ccc(-c2nc(-c3ccn4cnnc4c3)no2)cc1	.	.
OCC(CO)(CO)NCC(O)Cn1c2c(c3cccc(Cl)c31)CCCC2 (stereo not drawn)	.	.
CCOc1ccc2c(C)nc(N=C(N)NC(=O)CC)nc2c1	.	.
CCCC(=O)N1CCc2c(c(COCc3ccc(C)cc3)nn2C)C1	.	.
O=C(CC(NC1CCCC1)C(=O)O)Nc1cccc([N+](=O)[O-])c1 (stereo not drawn)	.	.
CC(Oc1ccccc1)C(=O)N1CCC(n2nc(-c3ccsc3)ccc2=O)CC1 (stereo not drawn)	.	71
CCc1ccc(NC(=O)c2cc(C(C)C)n3nccc3n2)cc1	.	.
O=C(NCc1cccc(F)c1)c1cc2sccc2n1CC1CC1	.	.
Cc1ccccc1-n1nc2c(c1NC(=O)c1ccc([N+](=O)[O-])cc1)CSC2	.	84
OCCN(Cc1ccccc1)CC(O)COc1cccc2ccccc12 (stereo not drawn)	.	.
COc1ccc(Nc2nc(-c3ccc(Cl)c(Cl)c3)cs2)cc1	.	.
CN1C(=O)CCC2(CN(C)S(=O)(=O)c3cccnc3)CCCC12 (stereo not drawn)	.	.
O=C1C(Nc2cccc(Cl)c2)=C(N2CCCCC2)C(=O)c2ccccc21	.	68
O=C(CN1CCC2(CC1)N=C(c1cccc(Cl)c1)C(=O)N2)Nc1ccc2c(c1)OCO2	.	53
COc1ccccc1N1CCN(C(=O)c2nn(-c3ccc(F)cc3)cc2OC)CC1	.	68
Cc1ccc(Cc2c(C)nc3c(C(=O)NCCC(C)C)c[nH]n3c2=O)cc1	.	.
Cc1ccc(C(=O)N2CCC(n3c(-c4ccoc4)nc4cccnc43)C2)cc1F (stereo not drawn)	.	.
COC12C(COC(N)=O)C3=C(C(=O)C(C)=C(N)C3=O)N1CC1NC12 (stereo not drawn)	.	/
CCN(CC)Cc1c(O)ccc2c1OC(=CC=Cc1ccccc1OC)C2=O	.	.
Cn1ccc2c(N3CCCCCC3)cc3c(c21)C1CCC3O1 (stereo not drawn)	.	66.2
CC1=NN(c2ccccc2)C(=O)/C1=C/c1ccc(-c2cccc(C(=O)O)c2)o1	.	76
COc1cccc(C2CC(c3ccc(Br)cc3)Nc3ncnn32)c1OC (stereo not drawn)	.	51.0
CC(C)N(C)C(=O)c1ccccc1N1CCC(NC(=O)C2CCC2)CC1	.	.
SMILES	Pf apPOL inh	mHTT CaM bind
Cc1ccc(C2=NN(C(=O)CN3CCOCC3)C(c3ccccc3C)C2)c(C)c1 (stereo not drawn)	.	86
O=C(Cc1csc2nc3sc4c(c3c(=O)n12)CCC4)N(CCO)CCO	.	.
CCOc1ccc(NC(=O)CN(c2cccc(Br)c2)S(C)(=O)=O)cc1	.	.
Cn1ccc(-c2ccnc(NN)n2)n1	/	99
CC1=NN(c2ccc(Cl)c(C(=O)O)c2)C(=O)/C1=C/c1ccc(Cl)cc1	.	.
O=C(CCNc1cccc(F)c1)c1cccc([N+](=O)[O-])c1	.	.
O=C(O)Cn1c2ccccc2c2nnc(SCC(=O)Nc3cccc(Br)c3)nc21	.	.
O=C(CN1CCC2(CC1)N=C(c1ccc(F)cc1)C(=O)N2)Nc1ccccc1	.	.
COc1cc(/C=C2/NC(=O)N(Cc3ccc(Cl)cc3)C2=O)cc(Br)c1O	.	.
COc1ccc(C2CC(c3ccco3)=Nc3ccccc3S2)cc1OC (stereo not drawn)	.	.
COc1ccc2nc(NC3=NC(c4ccccc4)CC(=O)N3)nc(C)c2c1 (stereo not drawn)	59.5	53.8
Cc1ccc(CC(=O)N2CCC(COc3ccc(C(=O)N4CCOCC4)cc3)CC2)cc1	.	.
O=C(CN1C(=O)C(c2ccccc2)=NC12CCCCCC2)Nc1ccc(F)cc1	.	.
OCCn1c(-c2ccc(F)cc2)csc1=Nc1ccc(F)cc1	.	.
COc1ccc(-c2cc(C(=O)O)c3cc(C)ccc3n2)cc1	.	.
Cc1ccc(C2CC(c3ccco3)=Nc3ccccc3S2)cc1 (stereo not drawn)	.	64
COc1ccc(C2=NN(CN3C(=O)C(=O)c4ccccc43)C(c3ccccc3)C2)cc1 (stereo not drawn)	.	.
CCn1ccc2oc(C)c(C(=O)N3CCN(c4ccccc4Cl)CC3)c2c1=O	.	77
Cc1ccc(-n2nc3c(c2NC(=O)c2ccc([N+](=O)[O-])cc2)CSC3)c(C)c1	.	50
Cn1ccc2c(-c3cncc4ccccc34)cc3c(c21)C1CCC3O1 (stereo not drawn)	.	100.1
Cn1c2ccc([N+](=O)[O-])cc2c2nc3ccccc3nc21	.	.
Clc1ccc(OCc2nc(-c3cccc(-c4ccn[nH]4)c3)no2)cc1	.	.
O=C1CC(NCCCN2CCOCC2)C(=O)N1c1ccc(Br)cc1 (stereo not drawn)	.	53.6
COc1ccc(-n2nc3c(c2NC(C)=O)CSC3)cc1	.	.
COc1ccccc1C=C1Oc2c(ccc3c2CN(Cc2cc(OC)c(OC)c(OC)c2)CO3)C1=O	.	55
SMILES	Pf apPOL inh	mHTT CaM bind
CCOc1ccccc1C1CC(c2ccc(Br)cc2)Nc2nc(N)nn21 (stereo not drawn)	.	99
COc1ccc(-c2nccc(C3CCCN(C(=O)c4ccccc4C)C3)n2)cc1 (stereo not drawn)	.	.
Cc1ccc(-c2ccc(CN3C(C)C(=O)N(Cc4cn(Cc5ccco5)nn4)CCS3(=O)=O)cc2)cc1 (stereo not drawn)	.	.
COc1ccccc1NS(=O)(=O)c1cc(C(=O)Nc2ccccc2)ccc1C	.	.
Cc1cc(C)cc(NC(=O)N2CCOc3ccc(Cl)cc32)c1	.	.
COc1ccc(CC(=O)N2CSCC2C(=O)NCCc2cscn2)cc1 (stereo not drawn)	.	.
Nc1ccc2nc(Cc3nc4ccc(N)cc4[nH]3)[nH]c2c1	.	79.0
CC1=C/C(=C/c2ccc(-c3ccc(C)cc3)o2)C(=O)O1	.	85.0
CC(=O)NC1=NN(C(C)=O)C(C)(c2ccc(F)cc2)S1 (stereo not drawn)	.	.
O=C(Nc1cccc(Cl)c1)N1CCC2(CC1)Nc1ccccc1-n1cccc12	.	.
COc1ccc(C(CCN2CCCC(C)C2)c2c(OC)cc(OC)c3c2OC(=O)CC3c2cc(OC)c(OC)c(OC)c2)cc1 (stereo not drawn)	.	53.6
O=C(c1ccc(OCC2CCCN(C(=O)c3ccco3)C2)cc1)N1CCCC1 (stereo not drawn)	.	.
CC1=NN(c2ccccc2)C(=O)/C1=C/c1ccc(-c2ccc(Cl)c(C(=O)O)c2)o1	.	77
CCC1(C)CC(CCN)(c2ccc(C)cc2)CCO1 (stereo not drawn)	.	.
COc1ccc(-c2csc(/C(C#N)=C/c3ccc(Br)o3)n2)cc1	.	.
O=C(NC(Nc1ccccc1)C(Cl)(Cl)Cl)c1cc([N+](=O)[O-])cc([N+](=O)[O-])c1 (stereo not drawn)	.	59
O=C(Oc1ccc2c(c1)OC(=Cc1cccnc1)C2=O)c1ccc(Br)cc1	.	76
CNc1nc(C)c([N+](=O)[O-])c(Nc2ccc(OC)cc2)n1	.	.
